In PubChem BioAssay (EPA / NIEHS):
Activity calls are given as the source filed them. Rule for the calls: active = hit-call score of the fitted dose curve at least 0.9, where 1 is the maximum; inactive = score below 0.9.

Assays:
[1] = read-out: TIMP metallopeptidase inhibitor 2 (TIMP2), TIMP2 (gene 7077); assay: BSK_KF3CT_TIMP2: BioMAP Diversity Plus: KF3CT Assay for TIMP metallopeptidase inhibitor 2 (TIMP2) Biomarker Activity (AID 2283071); conditions: primary human keratinocytes with fibroblasts; actives raise or lower the signal
In short: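 Human primary keratinocyte/foreskin fibroblast co-culture dosed with chemical and sampled at 24 h. TIMP-2 levels quantified by ELISA; bidirectional fitting against DMSO negative control as baseline.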

[2] = read-out: Transforming growth factor beta 1 (TGFb1), TGFB1 (gene 7040); assay: BSK_KF3CT_TGFb1: BioMAP Diversity Plus: KF3CT Assay for Transforming growth factor beta 1 (TGFb1) Biomarker Activity (AID 2283072); conditions: primary human keratinocytes with fibroblasts; actives raise or lower the signal
In short: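 Human keratinocyte plus foreskin fibroblast primary co-culture, dosed with chemical for 24 h. TGF-b1 quantified by ELISA. Activity fitted bidirectionally against DMSO negative control as baseline.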

[3] = read-out: C-C motif chemokine 2 (Homo sapiens) (UniProt P13500); assay: BSK_KF3CT_MCP1: BioMAP Diversity Plus: KF3CT Assay for Monocyte Chemoattractant Protein 1 (MCP1/CCL2) Biomarker Activity (AID 2283073); conditions: primary human keratinocytes with fibroblasts; actives raise or lower the signal
In short: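 Keratinocytes and foreskin fibroblasts were co-cultured, dosed with chemical, and sampled 24 h later. MCP-1 was quantified by ELISA, and the endpoint was analyzed with bidirectional fitting using DMSO as negative control.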

[4] = read-out: urokinase plasminogen activator (uPA), PLAU (gene 5328); assay: BSK_KF3CT_uPA: BioMAP Diversity Plus: KF3CT Assay for urokinase plasminogen activator (uPA) Biomarker Activity (AID 2283075); conditions: primary human keratinocytes with fibroblasts; actives raise or lower the signal
In short: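 ELISA readout of uPA, analyzed for signal gain or loss relative to DMSO, from a human primary keratinocyte–foreskin fibroblast co-culture measured 24 h after chemical treatment.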

CD40, CD40 (gene 958) [5] = assay: BSK_LPS_CD40: BioMAP Diversity Plus: LPS Assay for CD40 Biomarker Activity (AID 2283076); conditions: primary human HUVEC with PBMC; actives raise or lower the signal
In short: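 CD40 signal, measured by ELISA, is fitted in both directions relative to DMSO vehicle. The system is an LPS-driven human vascular primary co-culture of endothelial cells and PBMC, sampled 24 h after compound addition.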

[6] = read-out: E-selectin (Homo sapiens) (UniProt P16581); assay: BSK_LPS_Eselectin: BioMAP Diversity Plus: LPS Assay for Eselectin Biomarker Activity (AID 2283077); conditions: primary human HUVEC with PBMC; actives raise or lower the signal
In short: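 Signal of E-selectin, detected by ELISA, served as the endpoint; cells were umbilical vein endothelium with PBMC, read 24 h after treatment. DMSO defined baseline, and both increases and decreases were fitted.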

[7] = read-out: Interleukin-8 (IL8), CXCL8 (gene 3576); assay: BSK_LPS_IL8: BioMAP Diversity Plus: LPS Assay for Interleukin-8 (IL8) Biomarker Activity (AID 2283078); conditions: primary human HUVEC with PBMC; actives raise or lower the signal
In short: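 Endothelial cells and PBMC from human donors are co-cultured, treated with chemicals and LPS, then assayed for IL-8 by ELISA after 24 h. Parallel SRB staining (0.1% SRB after 10% TCA fixation, 560 nm) flags cytotoxicity.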

[8] = BSK_LPS_SRB: Viability Assessment in the BioMAP Diversity Plus: LPS Assay (AID 2283079); conditions: primary human HUVEC with PBMC;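 note: total protein by sulforhodamine B absorbance as a cytotoxicity measure; measured one day after compound addition; fitted in both directions against DMSO so loss or gain of signal counts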
In short: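 Overt cytotoxicity was gauged by sulforhodamine B total-protein staining in a primary human vascular endothelial and mononuclear cell co-culture 24 h post-dosing. Activity was fitted in both directions relative to DMSO.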

[9] = read-out: Interleukin-1 alpha (IL1a), IL1A (gene 3552); assay: BSK_LPS_IL1a: BioMAP Diversity Plus: LPS Assay for Interleukin-1 alpha (IL1a) Biomarker Activity (AID 2283080); conditions: primary human HUVEC with PBMC; actives raise or lower the signal
In short: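 Measured: IL-1 alpha via ELISA at 24 h in LPS-activated human umbilical vein endothelium–PBMC co-culture. Baseline: DMSO, bidirectional fitting.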

[10] = read-out: Monocyte Chemoattractant Protein-1 (MCP1), CCL2 (gene 6347); assay: BSK_LPS_MCP1: BioMAP Diversity Plus: LPS Assay for Monocyte Chemoattractant Protein-1 (MCP1) Biomarker Activity (AID 2283081); conditions: primary human HUVEC with PBMC; actives raise or lower the signal;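 for AC50: secreted MCP-1 protein quantified by ELISA in culture supernatant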
In short: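 LPS-stimulated HUVEC/PBMC co-culture; chemical, 24 h; MCP-1 by ELISA; bidirectional fit vs DMSO; cytotoxicity via SRB (0.1% stain, 10% TCA fix, 560 nm) in parallel wells.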

[11] = BSK_LPS_PGE2: BioMAP Diversity Plus: LPS Assay for Prostaglandin E2 (PGE2) Biomarker Activity (AID 2283082); conditions: primary human HUVEC with PBMC; actives raise or lower the signal;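 for AC50: secreted prostaglandin E2 measured by ELISA in LPS-stimulated co-culture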
In short: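 HUVEC plus PBMC co-culture stimulated with LPS; secreted PGE2 quantified by ELISA 24 h after chemical dosing. Activity fitted bidirectionally against DMSO as negative control and baseline; parallel SRB total-protein staining served as cytotoxicity check.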

[12] = read-out: Macrophage colony-stimulating factor (MCSF), CSF1 (gene 1435); assay: BSK_LPS_MCSF: BioMAP Diversity Plus: LPS Assay for Macrophage colony-stimulating factor (MCSF) Biomarker Activity (AID 2283083); conditions: primary human HUVEC with PBMC; actives raise or lower the signal
In short: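 Compound is added to a human vascular primary co-culture of umbilical vein endothelium and blood mononuclear cells. After 24 h, M-CSF is quantified by ELISA. Signal changes are fitted in both directions against DMSO.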

[13] = read-out: Tissue Factor, F3 (gene 2152); assay: BSK_LPS_TissueFactor: BioMAP Diversity Plus: LPS Assay for Tissue Factor Biomarker Activity (AID 2283084); conditions: primary human HUVEC with PBMC; actives raise or lower the signal
In short: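 In this co-culture system of umbilical vein endothelium with PBMC, stimulated with LPS, cell-surface CD142 is detected by ELISA at 24 h. Endpoint values derive from bidirectional fitting, DMSO serving as baseline.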

[14] = read-out: Tumor necrosis factor (Homo sapiens) (UniProt P01375); assay: BSK_LPS_TNFa: BioMAP Diversity Plus: LPS Assay for Tumour Necrosis Factor alpha (TNFa) Biomarker Activity (AID 2283085); conditions: primary human HUVEC with PBMC; actives raise or lower the signal
In short: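 Human umbilical vein endothelial cells co-cultured with PBMC were exposed to test chemical and TNFa measured by ELISA 24 h after dosing. Bidirectional curve fitting was done relative to DMSO as negative control and baseline.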

[15] = read-out: Vascular cell adhesion molecule 1 (VCAM1), VCAM1 (gene 7412); assay: BSK_LPS_VCAM1: BioMAP Diversity Plus: LPS Assay for Vascular cell adhesion molecule 1 (VCAM1) Biomarker Activity (AID 2283086); conditions: primary human HUVEC with PBMC; actives raise or lower the signal
In short: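 Human umbilical vein endothelial cells co-cultured with peripheral blood mononuclear cells under LPS stimulation were exposed to test chemical for 24 h. VCAM-1 levels were then measured by ELISA, with bidirectional curve fitting relative to DMSO as negative control and baseline.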

CD38, CD38 (gene 952) = assay: BSK_SAg_CD38: BioMAP Diversity Plus: SAg Assay for CD38 Biomarker Activity (AID 2283087); conditions: primary human HUVEC with PBMC; actives raise or lower the signal
In short: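 Fluorescence ELISA of cell-surface CD38 served as the read-out, with either increase or decrease fitted against DMSO controls. Cells were a human umbilical vein endothelium plus PBMC co-culture under SEB/TSST-1 stimulation, measured 24 h after dosing.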

CD40, CD40 (gene 958) [16] = assay: BSK_SAg_CD40: BioMAP Diversity Plus: SAg Assay for CD40 Biomarker Activity (AID 2283088); conditions: primary human HUVEC with PBMC; actives raise or lower the signal
In short: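 Fluorescence ELISA read-out of CD40 from umbilical vein endothelium plus peripheral blood mononuclear cells, sampled 24 h after dosing. Values come from bidirectional curve fitting with DMSO as baseline.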

CD69, CD69 (gene 969) = assay: BSK_SAg_CD69: BioMAP Diversity Plus: SAg Assay for CD69 Biomarker Activity (AID 2283089); conditions: primary human HUVEC with PBMC; actives raise or lower the signal;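 for AC50: cell surface CD69 protein quantified by ELISA with fluorescence detection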
In short: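 HUVEC co-cultured with PBMC were dosed with chemical, and CD69 was measured by ELISA with fluorescence read-out 24 h later. Bidirectional curve fitting used DMSO as negative control and activity baseline.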

[17] = read-out: Monocyte Chemoattractant Protein-1 (MCP1), CCL2 (gene 6347); assay: BSK_SAg_MCP1: BioMAP Diversity Plus: SAg Assay for Monocyte Chemoattractant Protein-1 (MCP1) Biomarker Activity (AID 2283090); conditions: primary human HUVEC with PBMC; actives raise or lower the signal
In short: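 MCP-1 levels in the endothelial–PBMC SAg co-culture were quantified by ELISA at 24 h post-dosing; both increases and decreases versus DMSO scored. Cytotoxicity monitored by SRB total protein in parallel cultures.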

[18] = read-out: Matrix Metallopeptidase 9 (MMP9), MMP9 (gene 4318); assay: BSK_KF3CT_MMP9: BioMAP Diversity Plus: KF3CT Assay for Matrix Metallopeptidase 9 (MMP9) Biomarker Activity (AID 2283074); conditions: primary human keratinocytes with fibroblasts; actives raise or lower the signal;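 for AC50: MMP9 protein level quantified by ELISA in the co-culture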
In short: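 Human keratinocyte/foreskin fibroblast co-culture; compound added; 24 h; MMP-9 by ELISA; bidirectional fit vs DMSO baseline.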

Measured: AC50

Sequence of E-selectin (Homo sapiens) (P16581 whole entry, looked up): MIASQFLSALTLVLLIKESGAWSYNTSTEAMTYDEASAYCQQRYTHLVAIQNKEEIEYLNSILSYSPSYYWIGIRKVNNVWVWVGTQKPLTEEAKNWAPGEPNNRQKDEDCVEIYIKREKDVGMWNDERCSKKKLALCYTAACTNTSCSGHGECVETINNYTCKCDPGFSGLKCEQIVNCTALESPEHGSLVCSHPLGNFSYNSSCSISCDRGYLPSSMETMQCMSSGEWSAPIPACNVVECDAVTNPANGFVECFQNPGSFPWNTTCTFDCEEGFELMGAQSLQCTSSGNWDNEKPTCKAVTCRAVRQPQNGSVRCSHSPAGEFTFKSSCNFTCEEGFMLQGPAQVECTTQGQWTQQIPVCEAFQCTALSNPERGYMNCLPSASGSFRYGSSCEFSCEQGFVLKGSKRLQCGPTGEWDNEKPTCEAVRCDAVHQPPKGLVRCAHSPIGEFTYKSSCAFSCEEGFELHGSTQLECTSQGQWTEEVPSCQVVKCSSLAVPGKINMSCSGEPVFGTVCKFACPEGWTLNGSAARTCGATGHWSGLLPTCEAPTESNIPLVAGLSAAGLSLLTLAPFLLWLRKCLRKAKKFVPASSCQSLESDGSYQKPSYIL
Sequence of Tumor necrosis factor (Homo sapiens) (P01375 whole entry, looked up): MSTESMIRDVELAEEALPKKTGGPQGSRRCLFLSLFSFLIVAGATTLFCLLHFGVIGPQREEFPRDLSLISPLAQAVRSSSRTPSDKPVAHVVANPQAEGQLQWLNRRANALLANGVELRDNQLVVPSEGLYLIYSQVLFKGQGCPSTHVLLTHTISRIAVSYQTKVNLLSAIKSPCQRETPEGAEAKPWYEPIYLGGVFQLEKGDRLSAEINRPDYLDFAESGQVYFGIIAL

COC(=O)NS(=O)(=O)c1ccc(N)cc1
not listed: [18]
inactive: all other assays above

CC(C)NC(=O)N1CC(=O)N(c2cc(Cl)cc(Cl)c2)C1=O
not listed: [7]
inactive: all other assays above

COP(=S)(OC)Oc1ccc([N+](=O)[O-])c(C)c1
active: [18] 15.1 µM | [8] 10.6 µM | [10] 20 µM | [12] 20 µM | [15] 31.5 µM | CD40, CD40 (gene 958) [16] 7.6 µM | CD69, CD69 (gene 969) 37 µM
not listed: [6] | [7]
inactive: all other assays above

CCCCC(C#N)(Cn1cncn1)c1ccc(Cl)cc1 (centres undefined)
active: [11] 12 µM
inactive: all other assays above

CNC(=O)Oc1cccc2ccccc12
active: CD40, CD40 (gene 958) [5] 20 µM | [8] 13.3 µM | [11] 1.63 µM | [12] 20 µM | [15] 9.39 µM
not listed: [7]
inactive: all other assays above

COc1cc(OC)nc(NC(=O)NS(=O)(=O)c2ncccc2OCC(F)(F)F)n1
not listed: [18]
inactive: all other assays above
